Where “and” joins values, the source holds several entries; their conditions need not be identical. Equal entries are not always repeated. Inconclusive results are not listed. A call without a number means that no potency is given here. Some compounds were tested as several samples or in several runs, with calls that do not always agree. Calls of active or inactive are those of the source. Calls follow the shape of the dose curve; as a rule, active = well fitted cell-killing curve with a large enough effect in the repeat runs; inconclusive = weak or mixed curves, or effect the other way; inactive = flat fitted curve, though single readings scatter.
Potency is read from the fitted curve at half-maximal effect.

The assay in a line: qHTS RealTime-Glo MT Cell Viability Assay in HEK293 cells - 16 hour (AID 1224872). Also: nearly all actives have a fitted effect of over 50% in size. As to activity change, negative = cytotoxicity: top concentration of the series differs between compounds. The following applies: RealTime-Glo luminescence; series mostly up to 76.8 µM; activity change, negative = cytotoxicity: at the top concentration. From the text: National Center for Advancing Translational Sciences [NCATS]
NIH Chemical Genomics Center [NCGC]
U.S. Environmental Protection Agency [EPA]
National Institutes of Environmental Health Sciences [NIEHS]
National Toxicology Program [NTP]
U.S. Food and Drug Administration [FDA]
Measure of cell viability is critical in the cell-base assay. Analysis of cell viability is necessary for the characterization of cell responses to cytotoxic drugs and environmental stress. A RealTime-Glo MT Cell Viability Assay to monitor cell viability in real time of continues cell culture during 40 hours of compound treatment was used to screen Tox21 10K library compounds in Hek293 cells. The RealTime-Glo MT Cell Viability Assay is a nonlytic, homogeneous, bioluminescent method to measure cell viability in real time using a simple, plate-based method. The assay involves adding NanoLuc luciferase and a cell-permeant prosubstrate to cells in culture. Viable cells reduce the proprietary prosubstrate to generate a substrate for NanoLuc luciferase. This substrate diffuses from cells into the surrounding culture medium, where it is rapidly used by the NanoLuc Enzyme to produce a luminescent signal. The signal correlates with the number of viable cells, making the assay well suited for cytotoxicity studies.
Tox21 Assay Protocol Summary:
The mixture of Hek293 cell suspension and reagents were dispensed at 600cells/6 ul/well in 1536-well tissue culture treated black solid bottom plates using a Multidrop dispenser. After the assay plates were incubated at a 37 C/5% CO2 incubator for 5 hours, 23 nL of compounds dissolved in DMSO, positive and negative controls was transferred to the assay plate by a pintool work station. The plates were incubated at 37 C for 40 hours. The luminescence intensity were measured at 0h, 8h, 16h, 24h, 32h and 40h time points using ViewLux plate reader during compound treatment.
In general terms: Quantitative high-throughput screening tests each substance at several concentrations.
For the compound `O=C(O)COc1ccc(Cl)cc1Cl`, the Potency entry is “inactive”.

`C1CCC(NC2CCCCC2)CC1`: the Potency entry was “inactive”.

Regarding `CCCn1cc[n+](C)c1`, the Potency result was “inactive”.

`CCCCCCCCCCCC(=O)O`: the Potency result was “inactive”.

With `COCC(=O)N(c1c(C)cccc1C)C(C)C(=O)OC` (stereo not given), the Potency result was “inactive”.

With `O=P1(N(CCCl)CCCl)NCCCO1` (stereo not given), the Potency entry is “inactive”.

With `CCCCCCCCCCCCOS(=O)(=O)O`, the Potency entry is “inactive”.

In the case of `CC[N+](CC)(CC)CC`, the Potency result was “inactive”.

`Nc1ccccc1`: the Potency entry is “inactive”.

With `Oc1ccccc1-c1ccccc1`, the Potency entry was “inactive”.

Turning to `COP(=O)(OC)OC=C(Cl)Cl`, the Potency entry is “inactive”.

As to `Nc1ccc(-c2ccc(N)c(Cl)c2)cc1Cl`, the Potency was 24.5 µM (active).

Consider `C[N+](C)(C)Cc1ccccc1`, for which the Potency result was “inactive”.

For `Nc1ccc(Cl)cc1`, the Potency entry was “inactive”.

With `CCCC[N+]1(C)CCCCC1`, the Potency entry was “inactive”.

Take `CCn1cc[n+](C)c1C`: the Potency entry was “inactive”.

`O=C(O)CCl`: the Potency result was “inactive”.

As to `CCCCCCCCCCn1cc[n+](C)c1`, the Potency result was “inactive and 346 nM (active)”.

As for `CCC(=O)C(CC(C)N(C)C)(c1ccccc1)c1ccccc1` (stereo not given), the Potency result was “inactive”.

Regarding `CCCC[n+]1ccccc1C`, the Potency entry is “inactive”.

Take `CCCCn1cc[n+](C)c1`: the Potency entry is “inactive”.

For `CN(C)[C@@H]1C(=O)C(C(N)=O)=C(O)[C@@]2(O)C(=O)C3=C(O)c4c(O)cccc4[C@@](C)(O)[C@H]3[C@H](O)[C@@H]12`, the Potency result was “inactive”.

For `COc1ccc(N)cc1`, the Potency result was “inactive”.

For the compound `Oc1cccc2cccnc12`, the Potency entry is “inactive”.

With `CCNc1nc(Cl)nc(NCC)n1`, the Potency entry is “inactive”.

Take `CCCC[n+]1ccccc1`: the Potency entry was “inactive”.

Turning to `CC(Cl)(Cl)C(=O)O`, the Potency entry was “inactive”.

As for `CCC[N+]1(C)CCCCC1`, the Potency result was “inactive”.

In the case of `Cc1cc(Cl)ccc1N`, the Potency entry is “inactive”.

Regarding `Cc1cc(-c2ccc(N)c(C)c2)ccc1N`, the Potency result was “inactive”.

In the case of `CCCCCCCCCCCCCC[P+](CCCCCC)(CCCCCC)CCCCCC`, the Potency was 7.8 µM (active) and 8.78 µM (active).

As for `OCCOc1ccccc1`, the Potency entry was “inactive”.

`CCCCCC[n+]1ccccc1`: the “activity change, negative = cytotoxicity” value was -0.805% (inactive).

Consider `Cc1cc(Cl)ccc1OCC(=O)O`, for which the Potency result is “inactive”.

On to `O=c1nc(O)n(Cl)c(=O)n1Cl`, for which the Potency entry is “inactive”.

Regarding `O=C(O)c1ccccc1O`, the Potency entry is “inactive”.

Take `O=C(O)C(Cl)(Cl)Cl`: the Potency result was “inactive”.

Turning to `CC(=O)[O][Hg][c]1ccccc1`, the Potency was 344 nM (active) and 1.1 µM (active) and 268 nM (active).

In the case of `CCC[N+]1(C)CCCC1`, the Potency result is “inactive”.

In the case of `CCCC[N+]1(C)CCCC1`, the Potency entry was “inactive”.

Source of the values: PubChem BioAssay (Tox21).
